# About 760 (36%) of roughly 2,100 compounds were called active.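 Rule for the calls: active = thallium-flux fluorescence traces judged by eye to show enhanced or reduced glutamate response, manual score 1 or -1, so both directions (some results past the limit were not filed as active); inactive = the rest, including fluorescent or raised-baseline compounds.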 These entries were drawn from the full list.
# Assay: thallium influx changes without GIRK channels – cell-based, HEK-293 rmGlu8, no GIRK, thallium flux, counter-screen for GIRK activator project, confirmation (AID 623868);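 note: extra codes mark interference with 3 for fluorescent and 4 for baseline rise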
# Conditions: thallium flux fluorescence, at 10 µM, actives lie on both sides, codes: 1 enhancer, -1 blocker, 0 none, thallium stimulus containing EC20 glutamate
row,SMILES,manual score
1,CNc1nc(Cl)nc(NC(C)(C)C)n1,0 (inactive)
2,CCCCOC(=O)c1ccc(NC(=S)NC(=O)c2c(Cl)cnn2C)cc1,0.5 (inactive)
3,CC1=NN(C(N)=S)C(=O)C1N=Nc1ccccc1C (configuration not stated),1 (active)
4,COc1cccc(NC(=O)COc2ccc(C)cc2)c1,0 (inactive)
5,O=S(=O)(Nc1nc(-c2sccc2Cl)cs1)c1cc(Cl)ccc1Cl,0 (inactive)
6,COc1ccc(OCCCN2CCCCCC2)cc1,0 (inactive)
7,CCC(C)(C)n1nnnc1C(c1ccccn1)N1CCCCC1 (configuration not stated),0 (inactive)
8,Cc1cccc(OCC(O)CN2C(C)(C)CC(O)CC2(C)C)c1 (configuration not stated),0 (inactive)
9,O=C(CC(=O)c1cc(Cl)ccc1O)c1ccccc1,1 (active)
10,O=C(Nn1cnnc1)c1cc2cc(Br)ccc2oc1=O,0 (inactive)
11,NC(=O)c1ccc(Cc2ncc(C(F)(F)F)cc2Cl)s1,0 (inactive)
12,CC(/C=N/n1c(-c2ccc(Cl)cc2)n[nH]c1=S)=C\c1ccco1,1 (active)
13,O=C(c1ccccc1Oc1ccccc1)N1CCN(c2ccccc2)CC1,0 (inactive)
14,S=C1NC(c2ccccc2)=NCN1c1ccc(Cl)cc1,1 (active)
15,CC1(C)Cc2c(ccc3ccccc23)-c2nnc(-c3cccnc3)n21,0 (inactive)
16,Cc1ccc2cccc(Oc3nnnn3-c3ccccc3)c2n1,0 (inactive)
17,CCn1c(NC(=O)Nc2cccc(C)c2C)cc2sccc21,0 (inactive)
18,O=C(COc1ccc(Cl)cc1Cl)Nc1ccccn1,0 (inactive)
19,COc1cc(C)ccc1OCCOc1cc(C)ccc1Cl,0 (inactive)
20,CCCN1CCC(NC(=O)Nc2ccc(F)cc2F)CC1,0 (inactive)
21,S=C(NN=C1C2CC3CC(C2)CC1C3)Nc1ccccc1,1 (active)
22,Fc1cccc(C2NN=C(c3ccccc3)S2)c1 (configuration not stated),1 (active)

row,SMILES,manual score
1,CC(C)(C)c1ccc(SCC(N)=O)cc1,0 (inactive)
2,O=C(C1CCC(Cn2c(=S)[nH]c3ccccc3c2=O)CC1)N1CCN(c2ccccc2)CC1 (configuration not stated),0 (inactive)
3,Cc1ccc(S(=O)(=O)N/N=C/c2ccc(OC3CSC3)cc2)cc1,0 (inactive)
4,O=C(Nc1ccccc1C(=O)O)c1ccc(NC(=O)c2ccc(Br)o2)cc1,-1 (active)
5,O=C(Nc1ccc2[nH]c(=S)sc2c1)c1ccccc1,1 (active)
6,C=CCN(CC=C)C(=S)NC(=O)c1ccc(OC)c(Br)c1,1 (active)
7,Cc1ccc(-c2csc3nc[nH]c(=S)c23)cc1C,1 (active)
8,O=C(NC(=S)Nc1nc2ccccc2s1)c1ccco1,1 (active)
9,Cc1ccc(/C=N/n2c(COc3ccccc3)n[nH]c2=S)s1,1 (active)
10,CCCOc1cccc(C(=O)NC(=S)Nc2cccc(C(F)(F)F)c2)c1,1 (active)
11,N#Cc1nc(Cc2ccccc2)oc1NCCc1ccccc1,0 (inactive)
12,Fc1ccc(/C=N/NC(=S)Nc2ccc(Cl)cc2)cc1F,1 (active)
13,CCOC(=O)c1c(-c2ccc(C)o2)csc1NC(=S)NC(=O)N(C)C,1 (active)
14,FC(F)(F)c1cnc(NNC(=S)Nc2ccc(Cl)cc2)c(Cl)c1,1 (active)
15,Cc1ccc(C(=O)N/N=C(/CC(=O)c2cccs2)C(F)(F)F)cc1,1 (active)
16,Cc1ccccc1NC(=S)c1nc2ccccc2[nH]1,1 (active)
17,CCN(CC)c1ccc2c(c1)OC(N)=C(C#N)C2c1cccnc1 (configuration not stated),3 (inactive)
18,O=C(NN=C1c2ccccc2-c2ccccc21)c1cccc(Br)c1,1 (active)
19,C/C(=N\NC(=O)c1ccc(Cl)cc1)c1ccc(Br)s1,1 (active)
20,CN(c1ccc(OCC(=O)OCC(=O)Nc2ccccc2F)cc1)S(=O)(=O)c1cccs1,0 (inactive)
21,Cc1ccc(Nc2n[nH]c(C)c2[N+](=O)[O-])cc1C,0 (inactive)
22,O=C(Cn1nc(Cc2ccncc2)c2ccccc2c1=O)N1CCN(C(=O)c2ccco2)CC1,0 (inactive)

row,SMILES,manual score
1,CC(C)(C)S(=O)(=O)c1ccc(S(=O)(=O)C(C)(C)C)s1,0 (inactive)
2,COc1ccc(-c2nnc(NC(=O)c3ccc(S(=O)(=O)N4CCc5ccccc5C4)cc3)o2)cc1,1 (active)
3,Cc1ccc2cccc(S(=O)(=O)N3CCN(c4ccccc4F)CC3)c2n1,0 (inactive)
4,COc1ccc(/C=C/C(=O)N2CCN(S(=O)(=O)/C=C/c3ccccc3)CC2)cc1OC,0 (inactive)
5,c1cn(C23CC4CC(CC(C4)C2)C3)cn1,0.5 (inactive)
6,O=C(Nc1cc(Cl)ccc1Oc1ccccc1)c1ccccc1F,0 (inactive)
7,Cc1ccccc1NC(=S)NC(=O)CCc1ccccc1,1 (active)
8,CCCCC(=O)Nc1ncc2c(n1)CC(C)(C)CC2=O,0 (inactive)
9,Cc1c(N2C(=O)CS/C2=N\N=C\c2ccccc2O)c(=O)n(-c2ccccc2)n1C,0 (inactive)
10,CCCCNC(=S)NC(=O)c1ccc([N+](=O)[O-])cc1,1 (active)
11,Cc1ccc(-c2[nH]n3c(=O)c4c(nc3c2C)CCCC4)cc1,0 (inactive)
12,COc1ccc(NC(=O)C(=O)NNC(=O)c2cccs2)c(OC)c1,1 (active)
13,CCCCN(C)C1=Nc2cccc3cccc1c23,0 (inactive)
14,CCn1c(CCNC(=O)c2cccs2)nnc1SCC(=O)Nc1ccc(Cl)cc1,0 (inactive)
15,COc1ccc(/C=C/c2nc3sc4c(c3c(=O)o2)CCC4)cc1,3 (inactive)
16,C=CCCCCCCCCc1nc(=S)[nH][nH]1,1 (active)
17,CN(C)CCCNC(=O)c1ccc(-c2nc(-c3ccc(Cl)cc3)cs2)cc1,0 (inactive)
18,Cc1ccc(C2CC2C(=O)NNC(=S)Nc2cccc(Cl)c2)cc1 (configuration not stated),0 (inactive)
19,Cc1ccccc1NC(=O)C(=O)NC(C)CCc1ccccc1 (configuration not stated),0 (inactive)
20,N#C/C(=N\Nc1ccc(Cl)cc1)C(=O)c1ccccc1,-1 (active)
21,Cc1ccc(C)c2[nH]c(=O)c(CN(CCN3CCCC3)C(=O)Nc3ccc(F)cc3)cc12,0 (inactive)
22,CN(C)S(=O)(=O)c1cccc(NC(=O)COc2cccc(C#N)c2)c1,0 (inactive)

row,SMILES,manual score
1,O=C(Nc1ccc(OCC(=O)N2CCC(Cc3ccccc3)CC2)cc1)c1ccco1,0 (inactive)
2,CCCc1noc2c1/C(=N\O)CC(CC(C)SCC)C2 (configuration not stated),0 (inactive)
3,CCOC(=O)c1c(C)c(C(=O)N2CCc3ccccc3C2)c(C)n1CC,0 (inactive)
4,CCN(CC)CCN(CC)Cc1ccccc1Br,0 (inactive)
5,CCCN(CC1CC1)C(=S)Nc1ccc(Oc2ccccc2)cc1,0 (inactive)
6,Cc1ccc(C(=O)c2ccc(N3CCOCC3)c(F)c2)cc1,0 (inactive)
7,COc1ccc(-n2cc(-c3ccccc3)[nH]c2=S)cc1,1 (active)
8,Fc1ccc(NC(=S)Nc2ccccc2OC(F)F)cc1Cl,0 (inactive)
9,O=C(NCCCCNC(=O)c1cccnc1)c1cccnc1,0 (inactive)
10,O=C(Oc1ccccc1)c1cccc(COC(=O)c2cnccn2)c1,-1 (active)
11,CCc1nnc(NC(=O)CSc2nnc(C3CCCCC3)n2-c2cccc(Cl)c2)s1,-0.5 (inactive)
12,CC1=NCCN1S(=O)(=O)c1cc(Cl)ccc1Cl,0 (inactive)
13,Cc1ccc(C(=O)NNC(=S)NC(=O)c2ccc(Cl)cc2Cl)cc1,1 (active)
14,O=C(COc1c(Br)cc(Br)c2cccnc12)N1CCc2ccccc2C1,1 (active)
15,CCOc1ccc(C(C)=O)cc1N1C(=O)C2C(C1=O)C1C=CC2C12CC2 (configuration not stated),0 (inactive)
16,COC(=O)c1[nH]c2ccc(C)cc2c1NC(=O)CCN1CCN(Cc2ccc3c(c2)OCO3)CC1,0 (inactive)
17,CCn1c(SCc2ccc(Cl)cc2)nnc1-c1ccccc1,0 (inactive)
18,O=C(COc1ccc(Br)cc1Cl)NC(=S)N1CCc2ccccc21,0 (inactive)
19,Cc1[nH]n(-c2cccc3ccccc23)c(=O)c1/C=N/c1sc2c(c1C#N)CCC2,1 (active)
20,CC1(C)CC(=O)C2=C(C1)N(c1ccccc1)C(N)=C(C#N)C2c1ccsc1 (configuration not stated),-1 (active)
21,CCCCc1ccc(NC(=S)Nc2cccnc2)cc1,0 (inactive)
22,O=c1c(O)c(-c2cccs2)oc2ccccc12,3 (inactive)

row,SMILES,manual score
1,O=C(O)c1ccccc1C(=O)Nc1ccc(-c2csc(-c3ccccc3)n2)cc1,0 (inactive)
2,O=C(NC(=S)N1CCCc2ccccc21)c1ccc([N+](=O)[O-])cc1,1 (active)
3,Cc1cccc(NC(=O)CN(c2ccc(C(C)C)cc2)S(=O)(=O)c2c(C)nn(C)c2C)n1,0 (inactive)
4,Cc1noc(C)c1CSc1nc2ccccc2c(=O)n1-c1ccc(F)cc1F,0 (inactive)
5,Cc1[nH]n(-c2ccccc2)c(=O)c1N=Nc1nccs1,1 (active)
6,Cn1c(N2CCCC2)nc2c1c(=O)n(Cc1ccc(Cl)cc1)c(=O)n2C,0 (inactive)
7,O=C1OCCC1Sc1nc2cc(Cl)ccc2n1Cc1ccccc1 (configuration not stated),1 (active)
8,CCCCCCCCCn1c2c(c(=N)c3c1CCC3)CCC2,0 (inactive)
9,Oc1cccc(NC(=S)Nc2ccc(SC(F)F)cc2)c1,0 (inactive)
10,Cc1ccc(OCC(O)Cn2c(=N)n(Cc3ccccc3)c3ccccc32)cc1 (configuration not stated),0 (inactive)
11,O=C(CSc1nc2ccccc2[nH]1)NC1CCCc2ccccc21 (configuration not stated),0 (inactive)
12,CC1(C)CC(=O)c2c(noc2-c2ccccc2)C1,0 (inactive)
13,O=C(N/N=C/c1ccc([N+](=O)[O-])s1)c1cccc(Br)c1,0.5 (inactive)
14,COc1ccc(C)cc1NC(=O)Nc1ccccc1,0 (inactive)
15,CC(=O)c1cccc(NC(=O)CCOc2ccccc2)c1,0 (inactive)
16,COc1ccc(CN(CCC#N)C(=S)NC(=O)c2ccccc2)cc1,1 (active)
17,O=C(NC(=S)Nc1ccc(N2CCCCC2)c(Cl)c1)c1cccs1,1 (active)
18,O=C(NNc1ccccc1Br)C(=O)n1ccc2ccccc21,1 (active)
19,O=C(Nn1c(C2CCCCC2)nc2ccccc2c1=O)c1ccc([N+](=O)[O-])cc1Cl,0 (inactive)
